Assay results: PubChem BioAssay
Active and inactive are the calls of the source.

Legend:
[1] = optical density shifts of acrAB sulA E. coli – strain DRC41, OD650, 48 h, E. coli filamentation inducer project, primary screen (AID 1152); details: higher = more signal, called active from +8 up or from −8 down;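 also: E. coli MC1000 strain DRC41 lacking acrAB efflux pump and sulA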
[2] = probe aLefty1 binding on compound microarray – biochemical, small-molecule microarray, 635/667 nm fluorescence, primary screen (AID 1153); details: higher = more signal;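 also: score merges spot fluorescence with signal-to-noise ratio from the scanned slide images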
[3] = plasmodial surface anion channel blockers, osmotic lysis – cell-based, P. falciparum Indochina, OD700, 1 h, primary screen (AID 1154); details: P. falciparum Indochina infected RBC osmotic lysis, higher = more signal, called active from +8 up or from −8 down
[4] = plasmodial surface anion channel blockers, osmotic lysis – cell-based, P. falciparum Indochina, OD700, 2 h, primary screen (AID 1155);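 also: lysis reports solute entry through the parasite surface anion channel PSAC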; details: P. falciparum Indochina infected erythrocytes, higher = more signal, called active from +8 up or from −8 down
[5] = changes in parasitized red cell lysis, either direction – P. falciparum Indochina, OD700, 3 h, PSAC antagonist project, primary screen (AID 1156); details: P. falciparum-infected erythrocytes, osmotic lysis, higher = more signal, called active from +8 up or from −8 down
[6] = plasmodial surface anion channel blockers, osmotic lysis – cell-based, P. falciparum Indochina, OD700, 18 h, primary screen (AID 1157); details: P. falciparum Indochina infected erythrocytes, osmotic lysis OD700, 18 h; higher = more signal, called active from +8 up or from −8 down
[7] = S6 kinase pathway phospho-S6 level changes – cell-based, A549, cytoblot, luminescence, serum-stimulated, primary screen (AID 1158); details: 5 h, higher = more signal;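 also: serum-stimulated A549 lung adenocarcinoma cells; signal is phosphorylated S6 detected by cytoblot immunostaining with HRP secondary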
[8] = target: NADPH oxidase 2 (Homo sapiens) (UniProt P04839); test: compounds shifting NOX2 Amplex Red fluorescence – cell-based, HEK293-NOX2, PMA-stimulated, NOX inhibitor project, primary screen (AID 1159); details: 45 min, higher = more signal, called active from +8 up or from −8 down; also: test concentration not given here
Sequence of NADPH oxidase 2 (Homo sapiens) (P04839 whole entry, looked up): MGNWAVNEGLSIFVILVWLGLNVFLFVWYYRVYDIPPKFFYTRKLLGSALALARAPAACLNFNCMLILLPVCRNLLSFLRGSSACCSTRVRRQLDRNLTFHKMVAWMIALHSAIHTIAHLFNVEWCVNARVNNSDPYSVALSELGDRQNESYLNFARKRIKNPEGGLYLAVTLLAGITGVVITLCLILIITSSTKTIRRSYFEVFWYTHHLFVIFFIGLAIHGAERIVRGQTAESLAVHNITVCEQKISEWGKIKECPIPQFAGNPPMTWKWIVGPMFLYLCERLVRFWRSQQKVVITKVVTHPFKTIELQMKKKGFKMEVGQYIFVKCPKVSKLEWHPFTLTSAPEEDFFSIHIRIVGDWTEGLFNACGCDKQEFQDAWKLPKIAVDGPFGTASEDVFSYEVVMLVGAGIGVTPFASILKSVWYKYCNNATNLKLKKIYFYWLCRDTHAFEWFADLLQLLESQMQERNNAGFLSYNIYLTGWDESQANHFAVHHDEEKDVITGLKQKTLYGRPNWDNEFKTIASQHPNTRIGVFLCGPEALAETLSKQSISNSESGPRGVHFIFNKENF

[9] = target: NADPH oxidase 4 (Homo sapiens) (UniProt Q9NPH5); test: compounds shifting NOX4 Amplex Red fluorescence – cell-based, HEK293-NOX4, tetracycline-induced, NOX inhibitor project, primary screen (AID 1160); details: HEK293-NOX4, Amplex Red H2O2 fluorescence, 45 min; higher = more signal, called active from +8 up or from −8 down
Sequence of NADPH oxidase 4 (Homo sapiens) (Q9NPH5 whole entry, looked up): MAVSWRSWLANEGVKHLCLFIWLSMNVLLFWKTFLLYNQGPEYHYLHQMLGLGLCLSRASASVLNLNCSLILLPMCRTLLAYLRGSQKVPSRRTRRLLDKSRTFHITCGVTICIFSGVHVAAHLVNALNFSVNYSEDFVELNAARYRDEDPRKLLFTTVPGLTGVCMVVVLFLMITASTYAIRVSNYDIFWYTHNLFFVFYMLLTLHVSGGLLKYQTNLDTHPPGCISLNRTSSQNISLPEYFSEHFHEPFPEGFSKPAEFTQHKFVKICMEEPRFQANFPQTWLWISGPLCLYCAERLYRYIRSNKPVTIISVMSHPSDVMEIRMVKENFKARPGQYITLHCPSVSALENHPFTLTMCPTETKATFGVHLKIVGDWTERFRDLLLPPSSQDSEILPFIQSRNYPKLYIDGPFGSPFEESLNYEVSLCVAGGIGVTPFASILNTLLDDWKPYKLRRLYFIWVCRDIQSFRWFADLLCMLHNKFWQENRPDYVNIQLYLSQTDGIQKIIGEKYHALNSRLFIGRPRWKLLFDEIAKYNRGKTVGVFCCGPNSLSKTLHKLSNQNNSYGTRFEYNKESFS

[10] = target: NADPH oxidase 5 (Homo sapiens) (UniProt Q96PH1); test: compounds shifting NOX5 Amplex Red fluorescence – cell-based, HEK293-NOX5, NOX inhibitor project, primary screen (AID 1161); details: HEK293-NOX5, ionomycin, 45 min, higher = more signal
Sequence of NADPH oxidase 5 (Homo sapiens) (Q96PH1 whole entry, looked up): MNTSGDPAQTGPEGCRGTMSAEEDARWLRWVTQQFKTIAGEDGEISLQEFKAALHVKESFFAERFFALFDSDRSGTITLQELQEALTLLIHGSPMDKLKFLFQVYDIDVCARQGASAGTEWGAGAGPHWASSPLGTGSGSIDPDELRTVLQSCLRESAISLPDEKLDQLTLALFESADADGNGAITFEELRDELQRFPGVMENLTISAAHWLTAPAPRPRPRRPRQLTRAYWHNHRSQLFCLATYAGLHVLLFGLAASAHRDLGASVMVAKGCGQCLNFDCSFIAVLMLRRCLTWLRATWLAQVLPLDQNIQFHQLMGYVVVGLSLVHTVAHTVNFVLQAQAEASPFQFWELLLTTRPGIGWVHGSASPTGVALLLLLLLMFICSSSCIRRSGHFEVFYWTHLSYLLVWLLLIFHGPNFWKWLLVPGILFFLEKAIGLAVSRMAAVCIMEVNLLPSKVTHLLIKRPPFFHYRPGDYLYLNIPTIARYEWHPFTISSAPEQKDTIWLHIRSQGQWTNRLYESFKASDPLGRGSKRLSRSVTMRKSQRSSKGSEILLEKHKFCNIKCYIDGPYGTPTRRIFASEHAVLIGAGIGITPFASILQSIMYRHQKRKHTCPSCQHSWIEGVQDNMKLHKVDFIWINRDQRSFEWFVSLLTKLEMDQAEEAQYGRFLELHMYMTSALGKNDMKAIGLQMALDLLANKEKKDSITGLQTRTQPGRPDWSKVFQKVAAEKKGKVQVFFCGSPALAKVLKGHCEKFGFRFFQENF

[11] = compound effects on lung adenocarcinoma cell viability – A549, calcein-AM fluorescence, 48 h, basal, profiling panel (AID 1162); details: higher = more signal; also: test concentration not given here
[12] = compound effects on differentiated 3T3-L1 adipocyte viability – cell-based, 3T3-L1 adipocytes, calcein-AM fluorescence, 48 h, basal, profiling panel (AID 1163); details: 3T3-L1 adipocytes viability, higher = more signal; also: test concentration not given here
[13] = compound effects on hepatocellular carcinoma cell viability – HepG2, calcein-AM fluorescence, 48 h, basal, profiling panel (AID 1164); details: higher = more signal; also: test concentration not given here
[14] = compound effects on multiple myeloma cell viability – MM1S, calcein-AM fluorescence, 48 h, basal, profiling panel (AID 1165); details: higher = more signal;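 also: viability of MM1S multiple myeloma cells under basal unstimulated conditions; test concentration not given here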
[15] = calcein-AM signal in unstimulated myeloma cells – cell-based, calcein-AM fluorescence, 48 h, PK04 Diversity Set, profiling panel (AID 1166); details: RPMI8226 myeloma viability, higher = more signal;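 also: cells grown under basal conditions without added stimulus; test concentration not given here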
[16] = JC-1 mitochondrial signal, unstimulated HepG2 cells – cell-based, JC-1 fluorescence, 24 h, 100 nL compound, profiling panel (AID 1167); details: HepG2 mitochondrial potential, higher = more signal; also: test concentration not given here
[17] = JC-1 mitochondrial signal, unstimulated adipocytes – cell-based, JC-1 fluorescence, 3T3-L1 adipocytes, 24 h, 100 nL compound, profiling panel (AID 1168); details: JC-1 mitochondrial fluorescence, higher = more signal, called active from +8 up or from −8 down; also: test concentration not given here
[18] = JC-1 mitochondrial signal, unstimulated myeloma cells – cell-based, JC-1 fluorescence, RPMI8226, 24 h, 100 nL compound, profiling panel (AID 1169); details: JC-1 mitochondrial potential fluorescence, higher = more signal; also: test concentration not given here
[19] = JC-1 mitochondrial signal, unstimulated MM1S myeloma – cell-based, JC-1 fluorescence, 24 h, 100 nL compound, profiling panel (AID 1170); details: MM1S mitochondrial potential, higher = more signal; also: test concentration not given here
[20] = resazurin metabolic signal in A549 cells – cell-based, resazurin fluorescence, 24 h, PK04 Diversity Set, profiling panel (AID 1171); details: A549 viability, higher = more signal, called active from +8 up or from −8 down; also: test concentration not given here

Structure (SMILES)	z-score [1]	composite z-score [2]	z-score [3]	z-score [4]	z-score [5]	z-score [6]	z-score [7]	z-score [8]	z-score [9]	z-score [10]	z-score [11]	z-score [12]	z-score [13]	z-score [14]	z-score [15]	z-score [16]	z-score [17]	z-score [18]	z-score [19]	z-score [20]
C=C(COC)C(=O)CC[C@@H](OC(=O)c1cccnc1)c1ccccc1OCCO	0.0001 (inactive)	-0.106	21.2 (active)	2.88 (inactive)	0.793 (inactive)	0.65 (inactive)	-0.347	-2.12 (inactive)	-0.369 (inactive)	-1.4	-0.0755	0.46	-1.16	-3.38	-3.82	-0.758	1.08 (inactive)	-0.67	-2.43	0.1 (inactive)
COCC1=C2[C@@H](CCc3ccccc3)OB(O)C[C@@H]2[C@@H]2C(=O)N(C)C(=O)[C@@H]2C1	-0.801 (inactive)	0.0355	1.4 (inactive)	-0.301 (inactive)	-0.793 (inactive)	-0.015 (inactive)	-0.1	-0.116 (inactive)	0.762 (inactive)	0.217	-0.0482	-0.184	-0.187	-0.145	-0.126	-1.54	0.176 (inactive)	-0.0658	-0.239	-0.425 (inactive)
CCCNC(=O)[C@@]1(Sc2ccc(C)cc2)CC(=O)N(C(C)C)[C@@H]1c1ccc(CO)cc1I	-0.236 (inactive)	-0.0046	5.82 (inactive)	0.424 (inactive)	0.0627 (inactive)	0.108 (inactive)	-0.198	2.46 (inactive)	-2.43 (inactive)	0.276	0.505	0.49	-0.658	-2.65	-2.09	0.632	-0.769 (inactive)	-0.919	-1.02	-0.0866 (inactive)
O=C1N(CCS(=O)(=O)c2ccccc2)Cc2ccccc2[C@@H]2OC(c3ccc(OCCCO)cc3)=N[C@]12CCS(=O)(=O)c1ccccc1	-0.769 (inactive)	0.568	26 (active)	18.8 (active)	3.14 (inactive)	2.44 (inactive)	-0.355	1.5 (inactive)	2.01 (inactive)	1.96	1.35	0.859	0.345	-0.635	-1	-1.65	1.72 (inactive)	-0.933	-1.01	0.409 (inactive)
C=C(COC)/C(=C/C[C@@H](OC(=O)c1ccncc1)c1ccccc1OCCO)c1cc(C(=O)OC)ccc1OC	0.132 (inactive)	-0.0654	23.5 (active)	6 (inactive)	1.74 (inactive)	1.02 (inactive)	0.171	-0.97 (inactive)	-1.4 (inactive)	-2.07	2.37	-0.193	-0.11	-3.29	-1.63	1.35	-1.04 (inactive)	-0.735	-1.9	0.314 (inactive)
COCCOC(=O)N1C(=O)[C@@]2(c3cc(C#Cc4ccc(OC)cc4)ccc31)[C@H](C(=O)NC[C@H](O)c1ccccc1)[C@H]1C(=O)O[C@H](c3ccccc3)[C@H](c3ccccc3)N1[C@@H]2c1ccc(OCCO)cc1	1.34 (inactive)	0.179	5.02 (inactive)	1.45 (inactive)	-0.191 (inactive)	0.312 (inactive)	2	-0.756 (inactive)	-2.17 (inactive)	-2.61	-0.953	0.55	-1.1	-0.915	-1.47	-1.97	2.35 (inactive)	-0.66	-1.78	1.32 (inactive)
CC(C)CNC(=O)[C@@H]1c2ccccc2C(=O)N(C2CCCCC2)[C@H]1c1ccc(CO)cc1	3.5 (inactive)	0.259	1.36 (inactive)	0.387 (inactive)	0.472 (inactive)	-0.288 (inactive)	1.24	-0.318 (inactive)	1.42 (inactive)	0.297	2.93	0.258	1.41	0.0402	0.424	4.35	1.16 (inactive)	0.301	-0.605	2.26 (inactive)
C=C(COC)/C(=C/C[C@H](OC(C)=O)c1cccc(OCCO)c1)c1cnc2ccccc2c1	-0.339 (inactive)	0.0999	15.2 (active)	2.65 (inactive)	1.41 (inactive)	0.872 (inactive)	-0.512	0.373 (inactive)	0.228 (inactive)	-0.167	0.858	1.01	0.455	-2.78	-0.114	0.713	-0.437 (inactive)	0.23	-0.0946	0.127 (inactive)
COc1ccc([Si](C)(C)[C@@H]2[C@@H](CCn3cc([C@H](O)c4ccccc4)nn3)O[C@]3(C(=O)N(Cc4cccc(N5C(=O)c6cccc7cccc5c67)c4)c4ccccc43)[C@H]2C)cc1	-0.603 (inactive)	0.0056	1.8 (inactive)	0.662 (inactive)	1.1 (inactive)	0.794 (inactive)	-0.256	1.08 (inactive)	1.48 (inactive)	2.2	-0.381	0.0092	0.3	-0.189	-2.11	1.07	-0.265 (inactive)	-0.681	-0.193	-1.26 (inactive)
COc1ccc([Si](C)(C)[C@@H]2[C@@H](CC(=O)N3Cc4ccccc4C[C@H]3CO)O[C@]3(C(=O)N(c4ccccc4)c4ccccc43)[C@H]2C)cc1	0.162 (inactive)	0.855	6.47 (inactive)	1.76 (inactive)	0.168 (inactive)	1.65 (inactive)	0.947	0.651 (inactive)	0.71 (inactive)	0.544	-0.77	0.703	-2.85	-2.37	-4.35	1.37	0.631 (inactive)	-1.06	-2.08	-1.39 (inactive)
C=C[C@@H](OC)[C@H](OC(=O)Nc1ccc(OC)cc1)c1ccc(OC)c(O)c1	0.139 (inactive)	-0.123	2.48 (inactive)	0.96 (inactive)	0.0081 (inactive)	0.45 (inactive)	-0.0451	-2.52 (inactive)	-1.04 (inactive)	-1.2	-0.464	0.605	-0.192	-0.0794	1.05	-0.733	0.141 (inactive)	0.616	0.454	0.376 (inactive)
CCc1cccc(NC(=O)O[C@H]2[C@H](OC(=O)Nc3ccccc3)[C@H](OC(=O)Nc3ccccc3)[C@@H](OC)O[C@@H]2CO)c1	-1.42 (inactive)	0.253	10.1 (active)	3.34 (inactive)	-1.53 (inactive)	1.92 (inactive)	0.213	-1.12 (inactive)	-0.593 (inactive)	-1.3	-1.97	1.18	-5.14	-3.46	-4.3	-2.34	0.867 (inactive)	-1.2	-2.32	-4.35 (inactive)
COc1cccc(/C=C(\C#N)C(=O)Nc2c(C)n(C)n(-c3ccccc3)c2=O)c1	1.42 (inactive)	-0.168	2.13 (inactive)	-0.901 (inactive)	0.381 (inactive)	-0.924 (inactive)	1.06	-0.355 (inactive)	0.139 (inactive)	0.595	2.14	1.12	1.01	-0.485	0.101	0.778	0.159 (inactive)	0.505	-0.535	-0.589 (inactive)
CC(C)c1ccc(NN2C(C(O)Cc3ccccc3)C=CC3C(=O)N(c4ccccc4)C(=O)C32)cc1 (stereo not given)	-1.76 (inactive)	0.181	1.93 (inactive)	1.31 (inactive)	0.127 (inactive)	1.05 (inactive)	-1.27	-0.343 (inactive)	-3.62 (inactive)	-2.69	-0.989	-0.482	0.526	-1.06	-0.434	-2	-0.864 (inactive)	0.411	1.51	-0.63 (inactive)
C=CCNC(=O)[C@H]1[C@@H]2C(=O)O[C@@H](c3ccccc3)[C@@H](c3ccccc3)N2[C@@H](c2ccc(O)cc2)[C@]12C(=O)N(C(=O)OCCOC)c1ccc(C#CCC(C(=O)OC)C(=O)OC)cc12	-0.275 (inactive)	0.139	5.56 (inactive)	1.27 (inactive)	-4.17 (inactive)	0.516 (inactive)	-0.016	1.95 (inactive)	1.14 (inactive)	1.52	1.1	-0.206	-0.615	-2.93	-4.49	-1.26	0.448 (inactive)	-1.34	-1.83	0.979 (inactive)
COCCOC(=O)N1C(=O)[C@@]2(c3cc(C#CCCO)ccc31)[C@H](C(N)=O)[C@H]1C(=O)O[C@H](c3ccccc3)[C@H](c3ccccc3)N1[C@@H]2c1ccc(OCCO)cc1	-0.138 (inactive)	0.157	23.4 (active)	5.49 (inactive)	1.88 (inactive)	1.3 (inactive)	0.388	1.78 (inactive)	1.1 (inactive)	0.785	0.518	0.0809	0.325	-0.971	-0.859	-1.78	0.959 (inactive)	-0.505	-0.0622	-0.0958 (inactive)
CCOC(=O)C[C@H]1[C@H](OC(=O)c2ccccc2-c2ccccc2)[C@@H](NC(=O)c2ccc3ccccc3n2)c2cc(OCCCO)ccc2N1C(=O)c1ccccc1	-1.04 (inactive)	0.0355	1.35 (inactive)	0.496 (inactive)	0.667 (inactive)	0.305 (inactive)	-0.35	0.838 (inactive)	1.23 (inactive)	2.31	0.198	0.197	0.305	-0.295	-0.0468	0.549	-0.178 (inactive)	-0.707	0.625	0.143 (inactive)
C=C(CCCC)C(=O)CC[C@H](OC(C)=O)c1ccc(OCCO)cc1	2.2 (inactive)	-0.316	11.3 (active)	0.316 (inactive)	1.61 (inactive)	-0.623 (inactive)	2	-3.16 (inactive)	-1.5 (inactive)	-3.11	0.95	3.04	-0.0781	-2.86	-3.54	0.764	-0.387 (inactive)	-0.248	-1.39	0.697 (inactive)
